Screens deposited in PubChem by The Scripps Research Institute Molecular Screening Center.
PME-1 Maybr inh: inhibitors of human PME-1 in Maybridge library. recombinant PME-1, FP-Rh probe fluorescence polarization. Q9Y570. inhibition, % at 9 µM. 16,000 tested, 0.5% active; in the data active = inhibition above about 30%
Nox1 inhibitor: blocks human NADPH oxidase 1 activity; 16,000 tested, 0.81% active; HT29 cells, luminol chemiluminescence ROS; AID 1792; inhibition, % at 6.7 µM; Q9Y5S8
OPRK1 antag MB: OPRK1 (human) antagonism, Maybridge screen; OPRK1 cells, antagonist mode, fluorescence readout; inhibition, % at 9 µM; 16,000 tested, 0.4% active; in the data active = inhibition above about 50%
Target sequence (P41145 whole entry, looked up): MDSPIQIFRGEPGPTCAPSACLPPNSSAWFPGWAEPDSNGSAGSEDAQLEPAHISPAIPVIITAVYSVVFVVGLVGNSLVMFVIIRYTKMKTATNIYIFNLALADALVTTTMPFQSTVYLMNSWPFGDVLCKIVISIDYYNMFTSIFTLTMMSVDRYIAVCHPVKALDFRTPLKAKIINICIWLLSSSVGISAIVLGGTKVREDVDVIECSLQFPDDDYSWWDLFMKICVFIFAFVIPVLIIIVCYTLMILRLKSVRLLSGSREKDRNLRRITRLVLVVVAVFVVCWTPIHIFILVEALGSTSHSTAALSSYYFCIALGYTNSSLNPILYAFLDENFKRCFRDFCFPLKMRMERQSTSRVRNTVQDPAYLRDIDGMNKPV
Luminol counter: luminol signal inhibition, Nox1 inhibitor counter-screen | AID 1823 | inhibition, % at 6.7 µM | 16,000 tested, 0.4% active | HRP/luminol/H2O2 chemiluminescence counterscreen; note: reference of the scale not given here
A number is an active result; n = inactive. Rows were chosen to be rich in hits. Some 2% of all compounds tested hit in one or more screens of this group. Cut-off read from the data, not from the text of the source, unless noted: active = inhibition above about 75%; inactive = the rest.

SMILES	PME-1 Maybr inh	Nox1 inhibitor	OPRK1 antag MB	Luminol counter
O=C(Oc1cccc2c1C(=O)C=CC2=O)c1ccccc1	34	n	n	n
Cc1ccc(S(=O)(=O)Nc2ccc(F)cc2F)cc1	n	n	n	n
OCCCNNC(=S)Nc1ccc(Cl)cc1Cl	n	n	n	n
CC1=C(O)C(=O)OC1c1c(F)cccc1Cl (stereo unspecified)	n	n	n	n
c1cncc(-c2csc(-c3cccnc3)n2)c1	34	n	n	n
COc1cccc(NC(=S)NNc2ccc([N+](=O)[O-])cc2)c1	n	98	n	n
CC(C)SCC(=O)NCC(=O)O	n	n	n	n
Cc1c(NC(=O)C2CCCCC2)cccc1[N+](=O)[O-]	n	n	n	n
S=c1[nH]c2cccnc2s1	n	n	n	100
COc1ccc(S(=O)(=O)Nc2cc(C)c(C)cc2[N+](=O)[O-])c(OC)c1	33	n	n	n
O=C(CSc1nnc(Cc2ccsc2)o1)c1cccc([N+](=O)[O-])c1	n	n	n	n
O=c1[nH]nc(N2CCSCC2)[nH]1	n	89	n	n
CSC1=N/C(=C/c2cccs2)C(=O)N1	n	n	n	n
Nc1ccccc1Sc1nc2c(Cl)cc(Cl)cc2s1	n	n	n	n
C=CCNC(=S)NNC(=O)c1oc2nc(-c3ccc(Cl)cc3)cc(-c3ccccc3)c2c1N	n	n	66	n
COc1ccc(OC)c(NC(=S)N2CCN(c3ncc(C(F)(F)F)cc3Cl)CC2)c1	n	n	n	n
COc1ccc(S(=O)(=O)NCc2ccco2)cc1OC1CCCC1	n	n	n	n
CCn1c(SCC(=O)Nc2sc3c(c2C#N)CCC(C)C3)nnc1-c1cccs1 (stereo unspecified)	n	n	n	n
CCC(CO)Nc1nc2c([nH]1)c(=O)n(C)c(=O)n2C (stereo unspecified)	n	94	n	n
CS(=O)(=O)/C(C#N)=C/c1cccn1S(=O)(=O)c1ccccc1	31	n	n	n
COc1ccc(S(=O)(=O)Nc2ccsc2C(C)=O)cc1	n	n	n	n
O=C(Nc1ccc(F)c(Cl)c1)c1cc(Br)ccc1O	n	n	70	n
Cc1ccc(S(=O)(=O)NC(=O)Nc2ccc(N(C)C)cc2)cc1	41	n	n	n
Oc1c(Cl)cc(Cl)cc1C1Nc2cc(Cl)c(C(F)(F)F)cc2N1 (stereo unspecified)	n	n	57	n
O=C(Sc1n[nH]c(C(F)(F)F)n1)c1ccc(C#Cc2ccccc2)o1	n	n	n	n
SMILES	PME-1 Maybr inh	Nox1 inhibitor	OPRK1 antag MB	Luminol counter
N#Cc1cccnc1NNC(=O)COCC(=O)O	n	n	83	n
CC1COC(c2cccc([N+](=O)[O-])c2)N1 (stereo unspecified)	n	n	56	n
O=S(=O)(Nc1ccc(N2CCCCC2)cc1)c1cc(Cl)sc1Cl	n	102	n	n
N#Cc1c(N)sc2c1CCc1ccccc1-2	n	103	n	n
CC(C)(C)c1csc(NNC(=O)c2ccc(Cl)cc2)n1	n	85	n	n
O=c1sc2sc(=O)sc2s1	n	n	n	n
CC(C)C(=O)NNc1nc2c(c(=O)n(C)c(=O)n2C)n1Cc1ccc(Cl)cc1	n	100	n	n
COc1ccccc1C1CCN(Cc2ccc3c(c2)CCC(C)(C)O3)CC1	n	n	75	n
CCC(=O)Nc1ccc2c(c1)N(CC)C(C)(C)CC2C (stereo unspecified)	n	93	n	n
COC(=O)/C(C#N)=C/c1cc(C(=O)OC)n(-c2ccc(Cl)cc2)c1	n	n	n	n
O=C(Cc1cccs1)Nc1ccc(OC(F)(F)F)cc1	n	n	n	n
O=c1[nH]ccn(-c2c(F)cccc2F)c1=O	n	n	n	n
S=C(NNc1c(Cl)cncc1Cl)Nc1ccc(Cl)cc1Cl	n	n	62	n
S=c1[nH]c2cc(Cl)ccc2o1	n	n	n	n
O=c1[nH]c2cccnc2[nH]c1=O	n	n	n	n
Cc1ccc(S(=O)(=O)NC(=O)Nc2c(C)n(C)n(-c3ccccc3)c2=O)cc1	n	92	n	n
CSC1=NS(=O)(=O)c2c(C)nn(C)c2S1	n	89	n	n
O=c1cc(Nc2ccc(OC(F)(F)F)cc2)c2ccccc2o1	54	n	n	n
CC(=O)/C(C=Nc1cc(C)c(O)c(Cl)c1)=C(\C)O	n	92	n	n
CCOc1cc(N2CCOCC2)c(OCC)cc1NS(=O)(=O)c1ccccc1	n	103	n	n
CCN(CC)c1ccc(NC(=O)C2CCCCC2)c(N(CC)CC)n1	n	75	n	n
CC(=O)Nc1onc(C)c1-c1nc(-c2ccc(Cl)cc2Cl)cs1	n	n	50	n
COCCCNC(=S)NNC(=S)NCCCOC	n	n	n	n
O=C(Nc1ccc(-n2nccc2C(F)(F)F)cc1)c1ccc(Cl)cc1	n	n	n	n
COCCCNC(=S)NNC(=O)CC#N	n	n	n	98
SMILES	PME-1 Maybr inh	Nox1 inhibitor	OPRK1 antag MB	Luminol counter
Nc1cc(S(=O)(=O)O)c(N)c2c1C(=O)c1ccccc1C2=O	99	n	n	n
Nc1nc2[nH]c(=S)[nH]c2c(=O)[nH]1	n	93	n	n
Cc1c(NS(=O)(=O)c2ccc(S(=O)(=O)c3ccccc3)s2)c(=O)n(-c2ccccc2)n1C	n	n	n	n
N#Cc1cccnc1NNC(=O)c1nccnc1C(=O)O	n	n	n	n
CSc1nc(NS(=O)(=O)c2cc(Cl)sc2Cl)nn1C	n	n	n	n
Cc1cc(C#N)c2c(c1)-c1ccccc1CC2	n	n	n	n
O=C1c2ccccc2C(=O)c2c(NCCc3ccc(O)cc3)ccc(NCCc3ccc(O)cc3)c21	n	n	n	n
Cc1ccc(C)n1-c1cccc([N+](=O)[O-])c1	n	n	n	n
O=C(NNc1c([N+](=O)[O-])cc(C(F)(F)F)cc1[N+](=O)[O-])c1ccco1	n	89	n	n
CCCCCCSc1n[nH]c(=S)s1	n	n	n	96
O=C1CC(c2ccccc2)=NN1	n	n	n	n
CCOC(=O)NNC(=S)Nc1ccccc1N1CCOCC1	n	n	n	98
CCc1nc2c([nH]1)c(=O)n(C)c(=O)n2C	n	n	n	n
Fc1ccc(-n2c(Cc3ccsc3)n[nH]c2=S)cc1	n	n	n	84
COc1ccc(NS(=O)(=O)c2ccc(C)cc2)c([N+](=O)[O-])c1	n	n	n	n
NCCNc1c([N+](=O)[O-])cc(C(F)(F)F)cc1[N+](=O)[O-]	n	n	n	n
Brc1ccc(-c2cnc3ccccc3n2)s1	n	n	n	n
Cc1cc(C(=O)Nc2ccccc2N2CCOCC2)c(C)o1	n	n	n	n
CCC(C)(C)C1CCc2c(sc(NC(=O)c3ccccc3C(=O)O)c2C#N)C1 (stereo unspecified)	33	n	n	n
O=[N+]([O-])c1cc(C(F)(F)F)cc([N+](=O)[O-])c1Sc1ncc2ccccn12	n	102	n	n
CCOC(=O)c1cn[nH]c1NC(=S)Nc1cccc(C(F)(F)F)c1	n	n	83	n
CC(=O)c1cc(F)c(Cl)cc1Cl	n	n	n	n
O=C1OCc2ccc(NC(=O)c3nccnc3C(=O)O)cc21	n	n	n	n
CSC1=NCCCN1C(=O)c1ccccc1I	n	n	n	n
CC(C)(C)OC(=O)NCc1n[nH]c(=S)n1-c1ccccc1	n	n	n	97
